From PubChem BioAssay
An excerpt weighted towards active compounds, which were near 3.2% of everything screened.
AMA1 RON2 block: inhibitors of Plasmodium falciparum AMA1-RON2 interaction. AlphaScreen AMA1-biotinylated RON2 peptide binding. Potency, µM (series often up to 58.2 µM), for the others: at the top dose activity change, negative = inhibition, most hits filed as inhibitors. actives 0.2% (n = 360,000). AID 720542;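 note: 0% = vehicle wells and -100% = peptide control; nearly all actives have a fitted effect of over 45% in size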
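AMA1 (3D7) with his tag at 25 nM final met compounds first, then biotinylated RON2 peptide at 25 nM; detection used donor plus acceptor beads, 10 µg/mL apiece, read by AlphaScreen after 30 min at room temperature.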
Tb PYK inh: blocks Trypanosoma brucei pyruvate kinase. Q57TT1. TbPYK enzyme, Kinase-Glo Plus ATP luminescence, 45 min. Potency, µM (doses to about 76.8 µM), for the others: at the top dose activity, negative = inhibition, hits mostly inhibitors. actives 0.12% (n = 410,000). AID 624173; note: nearly all actives have a fitted effect of over 50% in size
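Quantitative HTS: titrated library compounds versus trypanosomal pyruvate kinase in TEA buffer (pH 7.2) containing KCl, MgCl2, BSA and Tween-20. Reactions were initiated with ADP, 130 uM final. Kinase-Glo Plus luminescence was read after 45 min at RT.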
Sm TGR inh: blocks Schistosoma mansoni thioredoxin glutathione reductase | purified TGR, DTNB reduction, TNB absorbance 405 nm | Potency, µM (titrated, usually from 114 µM), inactives show at the top dose activity change, negative = inhibition, most hits filed as inhibitors | actives 3% (n = 360,000) | AID 485364; note: nearly all actives have a fitted effect of over 60% in size
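Kinetic colorimetric format: TGR-catalysed, NADPH-driven DTNB reduction monitored via TNB absorbance. Enzyme dispensed at 20 nM; compound exposure 15 min at room temperature before reaction start.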
RE007 growth inh: less growth of the S. pombe RE007 Vpr strain. S. pombe RE007 Vpr strain, BacTiter-Glo ATP luminescence, 24 h. Potency, µM (top dose mostly 92.2 µM), without a hit: at the highest dose activity change, negative = less growth, most hits filed as inhibitors. actives 0.21% (n = 360,000). AID 651644; active = well fitted falling curve with a large enough effect; inconclusive = small, poorly fitted or top-dose-only effect; inactive = no such curve, though single readings can be large or run the other way; note: nearly all actives have a fitted effect of over 50% in size
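Fission yeast strain RE007, carrying one chromosomally integrated HIV-1 vpr copy, was seeded at OD 0.01 in PMG+AL medium with 23 nL pinned compound. After 24 h at 30 °C and 99% humidity, viability was read by BacTiter-Glo luminescence.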
LmPK inh: inhibitors of Leishmania mexicana pyruvate kinase; Potency, µM (doses to about 57.5 µM), without a hit: top-dose activity change, negative = inhibition, usual class: inhibitors; AID 1721; actives 0.37% (n = 290,000); Q27686; purified LmPK, Kinase-Glo ATP luminescence, 1 h
Target sequence (Q27686 whole entry, looked up): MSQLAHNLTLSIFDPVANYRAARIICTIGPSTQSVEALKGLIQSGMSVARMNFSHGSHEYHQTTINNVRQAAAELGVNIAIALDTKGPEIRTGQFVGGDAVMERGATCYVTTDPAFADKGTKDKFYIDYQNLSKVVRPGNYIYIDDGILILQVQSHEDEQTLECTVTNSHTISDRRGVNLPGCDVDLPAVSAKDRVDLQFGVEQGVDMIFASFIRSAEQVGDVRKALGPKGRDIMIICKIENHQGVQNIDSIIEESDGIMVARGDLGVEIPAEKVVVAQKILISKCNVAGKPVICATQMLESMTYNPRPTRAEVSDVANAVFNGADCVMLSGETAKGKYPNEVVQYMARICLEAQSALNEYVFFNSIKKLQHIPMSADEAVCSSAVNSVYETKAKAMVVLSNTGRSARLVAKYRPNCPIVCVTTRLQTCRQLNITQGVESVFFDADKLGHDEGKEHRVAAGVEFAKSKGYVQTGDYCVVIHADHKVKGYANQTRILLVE
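Pyruvate kinase activity monitored as ATP production (luciferase luminescence). Conditions: 0.1 nM enzyme, 0.5 mM PEP, 0.1 mM ADP, 1 h, RT; normalized against uninhibited and no-enzyme wells.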
Active calls of the source: *; ? = inconclusive; / = no result given; [ ] = remark or other dose. Unless noted, calls come from the whole dose curve; as a rule, active = well fitted curve in the direction sought with a large enough effect; inconclusive = small, poorly fitted or top-dose-only effect, or another doubt; inactive = no such curve, though single readings can be large; an effect the other way counts as inactive or inconclusive. Unless noted, % is set by controls: 0 for no effect and ±100 for the full control effect; potency is the fitted concentration of half-maximal effect.

SMILES	AMA1 RON2 block	Tb PYK inh	Sm TGR inh	RE007 growth inh	LmPK inh
COC(=O)c1cc(NC(=O)c2ccc3c(c2)N(Cc2cccc(Cl)c2)C(=O)c2ccccc2S3=O)cc(C(=O)OC)c1 (stereo not drawn)	/	-2%	-2%	/	/
Cc1c(NC(=S)NC(=O)c2ccc(-c3ccc(Cl)cc3)o2)cccc1C(=O)O	35%	4%	13µM*	-1%	-2%
O=C(O)CC1(CC(=O)Nc2ccc3c(c2)OCCCO3)CCCCC1	11%	-5%	2%	12%	-2%
O=C(NCc1ccco1)c1ccc2nc3sc4c(c3c(=O)n2c1)CCCC4	/	/	11µM*	/	0%
Cc1cc(N=Nc2ccccc2C)ccc1N	11µM*	-2%	/	?	/
Cc1ccccc1OCc1ccc(-c2nc(C#N)c(N3CCC(C(N)=O)CC3)o2)o1	/	-3%	-7%	/	/
CCn1c(SCC(=O)N2c3ccccc3Sc3ccccc32)nnc1-c1ccco1	-10%	-14%	14µM*	1%	1%
O=C(Cn1cccn1)N1CCCC(N2CCN(c3cccc(C(F)(F)F)c3)CC2)C1 (stereo not drawn)	-5%	11%	6%	6%	-2%
CCN1CCN(C(c2ccccc2)c2c(O)cc(C)n(Cc3ccco3)c2=O)CC1 (stereo not drawn)	/	-5%	4.5µM*	/	/
COc1ccccc1NC(=O)c1csc2c1CCC(C)C2 (stereo not drawn)	7%	3%	50µM*	-27%	1%
CCc1cc(CN2CCOCC2)c(NC(=O)c2ccccc2)s1	-8%	2%	-19%	-10%	-4%
CCOC(=O)c1sc2ccccc2c1S(=O)(=O)NCc1ccc(F)cc1	/	4%	2%	/	/
O=C(CCc1ccc(O)c(O)c1)N/N=C/c1cc2c(cc1[N+](=O)[O-])OCO2	?	?	16µM*	-2%	?
O=C(O)C1C2C=CC(O2)C1C(=O)Nc1ccccc1C(F)(F)F (stereo not drawn)	-2%	-26%	8.9µM*	-13%	2%
CC(=C1C(=O)c2ccccc2C1=O)N1CCN(Cc2ccccc2)CC1	15%	-20%	40µM*	-9%	-7%
Cc1ccc(S(=O)(=O)c2ccccc2)cc1S	/	/	4%	/	14µM*
COc1ccc2c(Sc3ccccc3)c(C(=O)NCCCN3CCCCC3)[nH]c2c1	/	0%	4%	/	/
COc1cccc(Cn2c(=O)n(-c3ccccc3C)c(=O)c3c2c2cc(C)ccc2n3C)c1	/	1%	25%	/	/
O=C(COC(=O)c1cccc(S(=O)(=O)N2CCc3ccccc3C2)c1)NCc1ccco1	-6%	0%	28µM*	-1%	-6%
O=C1CC(c2ccc(O)cc2)Oc2cc(O)cc(O)c21 (stereo not drawn)	4%	1%	-14%	-14%[18.4 µM]	2%
COc1ccc([C@]23Cc4cc(OC)c(OC)cc4C(O2)C2=C(CCCC2=O)O3)cc1	/	/	3.5µM*	/	-2%[11.5 µM]
Cc1cc(C)n(CC(=O)O)c(=O)c1[N+](=O)[O-]	10%	-11%	40µM*	18%	0%
COc1ccccc1OCC(=O)N(Cc1ccc(N(C)C)cc1)CC1CCCO1 (stereo not drawn)	/	-14%	0%	/	/
Cc1ccsc1C(=O)OCc1csc(-c2ccccc2)n1	151%	-23%	2%	-13%	16µM*
CCN1C(=O)/C(=C/c2cccs2)N(C)C1=S	-19%	2%	1%	-4%	-4%
SMILES	AMA1 RON2 block	Tb PYK inh	Sm TGR inh	RE007 growth inh	LmPK inh
O=C(CCl)NCCCN(C(=O)C(Cl)Cl)c1ccc([N+](=O)[O-])cc1	0%	6%	28µM*	11%	6%
CCc1ccc(C2C(C(=O)Nc3ccccc3OC)=C(C)Nc3nc(SCc4ccccc4)nn32)cc1 (stereo not drawn)	/	3%	2%	/	/
O=C(NN1C(=O)C2C3C=CC(O3)C2C1=O)c1cccc(O)c1 (stereo not drawn)	4%	3%	20µM*	3%	0%
N#Cc1ccc(NC(=O)C2=COCCO2)cc1	0%	3%	89µM*	5%	/
Cc1ccc(CN(Cc2ccco2)C(=O)COc2ccc(C)c(C)c2)cc1	/	-4%	1%	/	/
CCN(CC)c1ccc(NC(=O)COC(=O)CSc2ccc(Br)cc2C)cc1	10µM*	-10%	-5%	0%	-1%
CCOC(=O)C(C)n1nc(C)c2sc3ccccc3c2c1=O (stereo not drawn)	7%	-5%	40µM*	4%	1%
